Bioassay records: PubChem, National Center for Advancing Translational Sciences (NCATS)
Rows were chosen to be rich in hits. Some 2.7% of all compounds tested hit in one or more screens of this group.
HepG2 tox: HepG2 cytotoxicity, counter-screen for TGF-b inhibitors; AID 588856; HepG2 CAGA-GFP viability, ATP luminescence, 18 h; 410,000 compounds, 0.76% hits; Potency, µM (top dose mostly 46.1 µM), for the others: top-dose activity change, negative = cytotoxicity, hits mostly cytotoxic
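HepG2 CAGA-GFP cells (1000/well, DMEM with 1% FBS) received compound, then TGF-beta at 500 pg/mL final, and were incubated 18 hours at 37 degrees C. Viability was read by CellTiter-Glo luminescence. Media-only wells were set as complete cell-killing and DMSO as no toxicity.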
ATXN2 expr inh: inhibitors of ATXN2 expression | Potency, µM (top dose mostly 57 µM), without a hit: at the top dose activity change, negative = inhibition, most hits filed as inhibitors | 360,000 compounds, 0.72% hits | HEK-293 ATXN2-luciferase reporter, luminescence, 24 h; further: on the % scale 0 is the no-effect control and ±100 the full control effect; nearly all actives have a fitted effect of over 55% in size
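ATXN2-luciferase reporter cells (luciferase flanked by upstream and downstream ATXN2 gene portions) were treated 24 h at 37 °C with compounds at up to 57 uM. SteadyGlo luminescence gave expression; GF-AFC fluorescence gave viability.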
S2 tox: cell viability loss in ATXN counter-screen | S2 cells (HEK-293 line with an ATXN2-luciferase reporter) viability, CellTiter-Fluor protease fluorescence, 24 h | Potency, µM (series often up to 56.7 µM), actives largely listed as cytotoxic | 400,000 compounds, 0.49% hits; further: nearly all actives have a fitted effect of over 40% in size
TGFb inhibitor: blocks TGF-b signaling; HepG2 CAGA-GFP TGF-b/SMAD3 reporter, GFP fluorescence, 18 h; TGF-beta stimulated, 500 pg/mL final; Potency, µM (titrated, usually from 46.1 µM), without a hit: top-dose activity, negative = inhibition, usual class: inhibitors; 410,000 compounds, 1.2% hits; AID 588855; further: on the % scale 0 is the no-effect control and ±100 the full control effect; nearly all actives have a fitted effect of over 65% in size
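Smad-responsive CAGA-GFP expression was quantified in HEPG2 cells exposed to compounds and 500 pg/mL final TGF-beta for 18 h at 37 degrees C; unstimulated wells defined full inhibition.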
12-LOX inh: ALOX12 (human) lipoxygenase inhibition. purified 12hLO, xylenol orange hydroperoxide absorbance. P18054. Potency, µM (top dose mostly 108 µM), without a hit: at the highest dose activity change, negative = inhibition, actives largely listed as inhibitors. AID 1671190. 580,000 compounds, 1.1% hits; further: on the % scale 0 is the no-effect control and ±100 the full control effect
Target sequence (P18054 whole entry, looked up): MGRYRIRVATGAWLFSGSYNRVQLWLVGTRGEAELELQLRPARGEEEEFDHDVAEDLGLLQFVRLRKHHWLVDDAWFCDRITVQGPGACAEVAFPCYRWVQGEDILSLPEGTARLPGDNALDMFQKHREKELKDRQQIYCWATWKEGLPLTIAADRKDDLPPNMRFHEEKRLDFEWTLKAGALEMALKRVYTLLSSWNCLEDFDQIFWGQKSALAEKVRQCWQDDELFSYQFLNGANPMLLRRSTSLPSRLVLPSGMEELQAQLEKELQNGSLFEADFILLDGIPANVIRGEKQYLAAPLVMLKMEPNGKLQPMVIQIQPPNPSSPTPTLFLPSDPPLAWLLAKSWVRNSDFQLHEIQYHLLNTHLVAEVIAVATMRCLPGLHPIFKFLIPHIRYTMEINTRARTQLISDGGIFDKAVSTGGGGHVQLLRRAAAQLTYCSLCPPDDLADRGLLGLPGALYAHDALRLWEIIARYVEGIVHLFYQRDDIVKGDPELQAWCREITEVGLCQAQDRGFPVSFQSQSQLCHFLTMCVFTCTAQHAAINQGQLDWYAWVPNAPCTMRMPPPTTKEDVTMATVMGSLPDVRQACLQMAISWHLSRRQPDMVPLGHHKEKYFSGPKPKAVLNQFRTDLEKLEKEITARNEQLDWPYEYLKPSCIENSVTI
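Hydroperoxide product was detected by ferrous iron/xylenol orange as the 573 to 405 nm absorbance ratio. Arachidonic acid at 40 uM (final) was turned over for 30 min at room temperature by 150 nM human 12hLO, pH 7.0 Hepes buffer, after 15 min compound preincubation.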
Active calls of the source: *; i = inactive; ? = inconclusive; / = no result given. The call rests on the fitted dose curve; in most records, active means well fitted curve in the direction sought with a large enough effect; inconclusive means small, poorly fitted or top-dose-only effect, or another doubt; inactive means no such curve, though single readings can be large; an effect the other way counts as inactive or inconclusive. Potency means the concentration at half of the fitted maximal effect.

SMILES	HepG2 tox	ATXN2 expr inh	S2 tox	TGFb inhibitor	12-LOX inh
O=S(=O)(NCCc1csc(-c2ccc(F)cc2)n1)c1ccc(Cl)cc1	-24%	16µM*	?	?	28µM*
CC(C)NC(=O)CN1C(=O)c2ccccc2S1(=O)=O	3%	-5%	i	-1%	-2%
CN(C)/C=C\C(=O)c1ccc(Br)cc1	/	/	/	/	4µM*
O=C1NC[C@H](Cc2ccccc2)N(C[C@H]2CCCN2C[C@H](Cc2ccc(O)cc2)N2C[C@H](Cc3ccc(O)cc3)N(CC3CCCCCC3)C(=O)C2=O)C1=O	12%	0%	i	0%	16µM*
Cc1ccc2nc(N(Cc3cccnc3)C(=O)C3CCCCC3)sc2c1	-4%	/	/	-1%	5%
CCc1ccc(NC(=O)Cn2c(-c3ccccc3)nc(C)c(CCO)c2=O)cc1	/	/	/	/	-1%
Cc1ccccc1NC(=O)Cn1cnc2c(cnn2-c2ccc(F)cc2)c1=O	/	/	/	/	-25%
NCc1oc(-c2ccccc2)cc1C(=O)O	-7%	19%	i	1%	10µM*
CCNC(=O)CC1C(=O)N(C)C(=S)N1NC(=O)c1ccc(Cl)cc1 (configuration not stated)	-24%	-6%	i	-1%	?
CC(C)c1ccc(C(=O)NCCCN2CCN(CCCNC(=O)c3ccc(C(C)C)cc3)CC2)cc1	18µM*	-14%	?	14µM*	?
CCCN(CCC)CC(O)Cn1cc(/C=C/C(=O)c2ccc(OCC)cc2)c2ccccc21 (configuration not stated)	13µM*	?	/	?	?
COc1ccc(/C=C2\SC(=O)NC2=S)cc1OC	-35%	-11%	?	14%	40µM*
Cc1nn(Cc2c(F)c(F)c(F)c(F)c2F)c(C)c1NC(=O)c1ccc(COc2ccc(Cl)cc2Cl)o1	-5%	20µM*	i	?	-30%
Fc1ccc(C(NCCc2ccc(Cl)cc2)c2nnc(-c3ccccc3)o2)c(Cl)c1 (configuration not stated)	-7%	-8%	i	?	-13%
CCOc1ccc(OC(=O)c2ccc3c(c2)NC(=O)CS3)cc1	/	/	/	/	4%
CCOc1ccccc1CN1CCC2(CCN(C(=O)Nc3ccccc3)CC2)Oc2ccccc21	/	/	/	/	25µM*
CC1(C)C2CCC1(C)C(NC(=O)COC(=O)c1ccc(S(C)(=O)=O)c([N+](=O)[O-])c1)C2 (configuration not stated)	6.3µM*	/	/	5µM*	/
CCc1ccc(-c2c(C)sc(N)c2C#N)cc1	/	/	/	/	28µM*
CC(=O)Nc1ccc(C2Sc3ccccc3NC3=C2C(=O)c2ccccc23)cc1 (configuration not stated)	-26%	12%	16µM*	?	?
Cc1ccc(N=Cc2c(Cl)cccc2Cl)c(C)c1	/	/	/	/	28%
CCn1cc(CN2CCCC(c3nc4c(C)cccc4[nH]3)C2)cc1C#N (configuration not stated)	/	/	/	/	92%
Cc1nc2nc(NCc3c(F)cccc3Cl)[nH]n2c(=O)c1Cl	/	/	/	/	1%
Cc1ccc(N=Nc2ccc(N)cc2C)c(S(N)(=O)=O)c1	3%	24%	?	6%	?
COC(=O)c1ccc(OC(=O)/C=C/c2ccc(Br)o2)cc1	/	/	/	/	11µM*
CC1CCC(NCCNC(=O)c2ccco2)CC1 (configuration not stated)	4%	27%	i	-17%	2.8µM*
SMILES	HepG2 tox	ATXN2 expr inh	S2 tox	TGFb inhibitor	12-LOX inh
COc1ccccc1CNS(=O)(=O)c1cc(C(=O)Nc2cccc(C(F)(F)F)c2)ccc1F	-18%	/	/	11µM*	-7%
Cc1cccc(Nc2nc(N)nc(CCl)n2)c1C	-54%	1µM*	?	14µM*	80%
COc1ccc(F)cc1-c1cc(NC=O)c2ncc(-c3cccc(C(=O)N(C)C)c3)n2c1	-28%	25µM*	?	-5%	-25%
O=C(COc1ccc(Cl)cc1Cl)NCCc1csc(-c2cccnc2)n1	/	/	/	/	8%
CCCN(CC(=O)NC(=O)Nc1ccc(C)c(C)c1)Cc1nnc(-c2cccs2)o1	/	/	/	/	2%
CCc1nnc(SCC(=O)Nc2cc(OC)cc(OC)c2)c2cc3sccc3n12	/	/	/	/	7%
CCN(CC)C(=O)CSc1nc(-c2ccccc2)c(-c2ccccc2)o1	/	/	/	/	-3%
CC(N)C1CC1 (configuration not stated)	/	/	/	/	-29%
Cc1ccc(COc2ccsc2-c2n[nH]c(=S)n2C)cc1	7%	/	/	1%	14µM*
Cc1c(CCC(=O)NC2CCS(=O)(=O)C2)c(=O)oc2cc(O)ccc12 (configuration not stated)	/	/	/	/	-10%
CC(=O)NC(c1ccco1)c1cc(Cl)c2cccnc2c1O (configuration not stated)	-37%	8.9µM*	?	?	?
CCOC(=O)c1ccc(Nc2nc(N)c(C(=O)c3ccc(C)cc3C)s2)cc1	/	/	/	/	-13%
Cc1c(O)cccc1C(=O)N1CCCC2(C1)C(=O)N(C)c1ccccc12 (configuration not stated)	/	/	/	/	15%
Cc1cc(C)nc(Nc2cccc(Cl)c2)n1	-2%	/	i	7%	-26%
COc1ccc(C(CNC(=O)c2ccc(-c3nc4ccccc4s3)o2)N2CCCC2)cc1 (configuration not stated)	-30%	-10%	?	-5%	200%
CCCC[C@@H]1C=C(C(=O)O)[C@H](c2ccc(Cl)cc2)N1S(=O)(=O)c1ccc(C)cc1	1%	2%	i	-15%	0%
CONC(=O)CC1Sc2ccc(Cl)cc2NC1=O (configuration not stated)	/	/	/	/	20%
CC1=NN(c2ccc([N+](=O)[O-])cc2)C(=O)/C1=C\N(C)C	4.5µM*	11%	i	0%	?
O=C(Nc1cccc(Oc2ccccc2)c1)c1ccc(-n2cncn2)c2ccoc12	-24%	-24%	6.3µM*	-3%	-10%
COCc1nc2cccnc2n1C1CCN(S(=O)(=O)c2ccc(Cl)s2)CC1	/	/	/	/	0%
Cc1ccc2nc(-c3cccnc3)cc(C(=O)NCc3ccco3)c2c1	/	/	/	/	-2%
Cn1nnnc1Sc1ncnc2scc(-c3cccs3)c12	-107%	8.9µM*	i	?	/
COc1ccc(-c2nn(-c3ccccc3)cc2/C=N/NC(N)=S)cc1OC	-39%	8%	?	-19%	32µM*
